Rv3671c inh: Rv3671c serine protease inhibitors, primary screen, biochemical, fluorescence polarization, M. tuberculosis H37Rv; P9WHR9; inhibition, % at 5.96 µM; hit rate 0.048% among 320,000; in the data active = inhibition above about 38%;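 also: extracellular domain of Rv3671c used as enzyme; 0% = enzyme with DMSO and 100% = no enzyme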
FBA Mtb inh: Mtb FBA enzyme inhibitors, primary screen, biochemical, fluorescence, strain H37Rv. purified M. tuberculosis FBA, fluorescence read-out. AID 588726, 2011. Fructose-bisphosphate aldolase (Mycobacterium tuberculosis (strain ATCC 25618 / H37Rv)), …. inhibition, % at 1 µM. hit rate 2.3% among 360,000;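 also: 0% = vehicle and 100% = reference inhibitor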
GDH-TPI counter-1: GDH-TPI coupling enzyme inhibitors, primary screen, artefact control for M. tuberculosis FBA inhibitor project, biochemical, absorbance, full deck; GDH-TPI coupled enzyme counterscreen, NADH absorbance; hit rate 1.2% among 360,000; inhibition, % at 4.8 µM; in the data active = inhibition above about 30%;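 also: 0% = DMSO wells and 100% = wells lacking the enzyme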
Mtb UGM inh: M. tuberculosis UGM enzyme inhibitors, primary screen, biochemical, fluorescence polarization, single point | UDP-galactopyranose mutase (Mycobacterium tuberculosis (strain ATCC 25618 / H37Rv)), … | purified UGM, fluorescence polarization probe displacement | inhibition, % at 10 µM | hit rate 0.06% among 320,000 | AID 504406, 2011; in the data active = inhibition above about 10%, passing the limit was not always enough
Target sequence (P9WIQ1 whole entry, looked up): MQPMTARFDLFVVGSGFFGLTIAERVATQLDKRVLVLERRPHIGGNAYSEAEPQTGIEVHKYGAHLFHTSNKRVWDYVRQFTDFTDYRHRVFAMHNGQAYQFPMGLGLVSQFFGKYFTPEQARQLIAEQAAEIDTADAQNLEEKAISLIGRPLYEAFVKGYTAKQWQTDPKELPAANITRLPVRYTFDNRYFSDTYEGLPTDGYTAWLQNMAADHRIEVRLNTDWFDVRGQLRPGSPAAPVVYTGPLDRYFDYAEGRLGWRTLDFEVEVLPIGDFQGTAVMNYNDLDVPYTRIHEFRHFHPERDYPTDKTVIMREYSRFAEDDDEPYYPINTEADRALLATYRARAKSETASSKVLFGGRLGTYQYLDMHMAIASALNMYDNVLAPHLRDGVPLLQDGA
Mtb FBA inh conf: M. tuberculosis aldolase blockers, biochemical, fluorescence, strain H37Rv, confirmation; AID 651616, 2012; shares compounds with FBA Mtb inh; hit rate 78% among 5,600; purified M. tuberculosis FBA, fluorescence read-out; inhibition, % at 1 µM;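 also: 0% = vehicle wells and 100% = reference inhibitor wells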
GDH-TPI counter-2: GDH-TPI coupling enzyme inhibitors, artefact control for M. tuberculosis FBA inhibitor project, biochemical, fluorescence, high throughput | inhibition, % at 1 µM | GDH-TPI coupled enzyme counterscreen | hit rate 81% among 5,600 | shares compounds with FBA Mtb inh; in the data active = inhibition above about 10%
Starred values were filed as active, the others as inactive; x = not tested or not shown; + = active, no number; ! = a repeat was not active. Shown are actives, neighbours in structure and some others; about 3.5% of the full set was active somewhere. Rule as the data show it, unless noted: active = inhibition above about 27%; inactive = the rest.

SMILES	Rv3671c inh	FBA Mtb inh	GDH-TPI counter-1	Mtb UGM inh	Mtb FBA inh conf	GDH-TPI counter-2
O=C(CSc1nc(-c2cccs2)cc(C(F)(F)F)n1)NCCCN1CCOCC1	5	0	10	-3	x	x
OC[C@@H]1[C@@H](c2ccc(Cl)cc2)C(c2ccccc2)=NN1c1ccccc1	x	54*	11	x	110*	78*
O=S(=O)(Cc1ccccc1Cl)NCCc1ccc(F)cc1	3	0	-3	1	x	x
CC(C)C[C@H](NC(=O)c1cc2cc(Cl)ccc2n1C)C(=O)N1CCC[C@H]1C(=O)O	-13	5	11	4	x	x
COc1cccc(/C=C/C(=O)OCC(=O)Nc2cccc(S(=O)(=O)NC3=NCCCCC3)c2)c1	-3	36*	0	0	0	-10
O=C(O)CCCCCNS(=O)(=O)c1ccc2c3c(cccc13)C(=O)N2	x	40*	10	1	90*	67*
Cc1ccc(C)c(/C=N/n2cc(-c3ccccc3)[nH]c2=S)c1	3	43*	1	0	+	+
CCOc1ccc(NS(=O)(=O)c2c(C(=O)N3CCCCCC3)c(C)n(C)c2C)cc1	-1	0	-3	1	x	x
O=CNc1cc(-c2ccsc2)cn2c(-c3ccccc3)cnc12	x	-1	8	x	x	x
N#Cc1c2c(c(NCCCN3CCOCC3)n3c1nc1ccccc13)CCC2	6	27*	14	3	52*	60*
Cc1cc(C)cc(N(CC(=O)NC2CCCCC2)C(=O)CCC(=O)Nc2cc(C)ccn2)c1	x	-1	-1	x	x	x
CN1CCc2nc3sc(C(=O)NC(C)(C)C)c(N)c3cc2C1	-2	-3	14	2	x	x
CCOc1c2ccc(C(=O)NCCCCc3ccccc3)cc2nn1CC	0	48*	11	3	5	-1
Cc1cc(Cl)ccc1-c1nc(NCc2ccccc2)nc2ccsc12	x	14	3	x	x	x
Cc1c(OC(C)C(=O)NCc2ccncc2)ccc2c3c(c(=O)oc12)CCCC3 (configuration not stated)	-5	34*	12	0	0	-3
CCOC(=O)c1sc2cccc(Cl)c2c1N	3	2	5	0	x	x
Cc1oc(-c2ccc(F)cc2)nc1CN1CCCC(C(=O)N2CCOCC2)C1 (configuration not stated)	x	-3	1	x	x	x
CCOc1cc(C)cc2oc(=O)c3c(c12)CCCC3	-1	8	1	0	x	x
Cc1cc([N+](=O)[O-])nn1CCCC(=O)Nc1cc(Cl)ccc1Cl	5	-3	4	0	x	x
CCn1c(-c2cccs2)nc2ccccc21	5	58*	2	2	123*	108*
N=c1c(S(=O)(=O)c2ccc(Cl)cc2)cc2c(=O)n3ccccc3nc2n1Cc1ccco1	-4	56*	15	1	142*	107*
Cc1ccccc1-c1cc2nc(Oc3ccc4c(c3)OCO4)n(C)c(=O)c2s1	x	0	7	x	x	x
OC(c1ccc(F)cc1)c1ncc(-c2cccc3ccccc23)[nH]1 (configuration not stated)	x	49*	-4	x	5	-4
Cc1cc2nc(-c3ccc(SCc4ccc(C(=O)O)cc4)nc3)[nH]c2cc1C	-19	58*	27	1	-2	-5
COc1ccc(-c2oc3ccc(-c4cc(OC)c(OC)c(OC)c4)cc3c2-c2ccc(OC)cc2)cc1	-1	x	x	-4	x	x
SMILES	Rv3671c inh	FBA Mtb inh	GDH-TPI counter-1	Mtb UGM inh	Mtb FBA inh conf	GDH-TPI counter-2
COc1cc2c(cc1NC(=O)Nc1cccc(C)c1)oc1ccccc12	-13	4	12	-3	x	x
Cc1cc(Cl)ccc1OCC(=O)Nc1ccc(CN2CCOCC2)cc1	x	0	1	x	x	x
COc1ccc(OCCNC(=O)c2ccc3nc(C)c(N(C)Cc4ccc(NC(C)=O)cc4)n3c2)cc1	x	6	10	x	x	x
CN(C)CCNC(=O)c1ccc(-c2cnn(C)c2)c2ccoc12	x	85*	4	x	104*	94*
CC(=O)c1c(C)[nH]c(C(=O)OC(C)C(=O)NC2CCCCC2)c1C (configuration not stated)	x	-1	4	x	x	x
N#Cc1cccc(C#N)c1NCC1CCCO1 (configuration not stated)	6	97*	13	1	184*	122*
COc1ccc(CCNC(=O)Cn2ccc3cc(S(=O)(=O)N4CCCC4)ccc32)cc1OC	-3	1	-4	1	x	x
Nc1c(S(=O)(=O)c2cc(Cl)ccc2Cl)c2nc3ccccc3nc2n1CCN1CCOCC1	3	13	20	1	x	x
CCOc1ccccc1Oc1coc2cc(O)ccc2c1=O	-3	53*	22	1	41*	26*
CCOC(=O)CCn1c2nc(C)cc(C)c2c(=O)n1-c1ccccc1	0	28*	-3	2	49*	41*
CN(CCOc1ccc(Cl)cc1)C(=O)c1ccc(S(=O)(=O)N2CCOCC2)cc1	0	5	6	2	x	x
O=C(CN1C(=O)/C(=C\c2cccc(Br)c2)Oc2ccccc21)NCCCN1CCOCC1	-7	33*	15	-2	162*	130*
COc1ccc(NC(=O)c2cc(C3CCCCN3S(=O)(=O)Cc3ccccc3)on2)cn1 (configuration not stated)	x	1	1	x	x	x
CCNC(=S)Nc1cc2oc3ccccc3c2cc1OC	2	31*	7	1	4	5
COc1cccc(C2C(C#N)=C(C)NC3=C2C(=O)CC(C)(C)C3)c1 (configuration not stated)	-3	93*	7	-2	+	183*
COC(=O)[C@@]12CCCCN1[C@H](c1ccc(-c3cccc(Cl)c3)cc1)[C@@H]1C(=O)N(C)C(=O)[C@@H]12	-4	-2	-7	0	x	x
Cc1cccn2c(=O)c(C=Nc3ccc(Cl)cc3)c(NCCO)nc12	4	31*	7	-2	66*	45*
CCOC(=O)c1cn(C2CC2)c2c(F)c(NCCCN(C)C)c(F)cc2c1=O	5	70*	18	2	134*	79*
O=C1NC(=S)NC1(c1ccccc1)c1ccccc1	x	0	4	x	x	x
Fc1ccc2nc(Nc3nc4cc5c(cc4s3)OCCO5)sc2c1	6	59*	16	-1	75*	63*
COc1cccc(Nc2ccc(C(=O)O)cc2N)c1	-10	62*	15	4	49*	49*

High-throughput results as filed in PubChem BioAssay.
